The list is not random: actives were taken first. Their share in the collection is about 1.8%.
Fam108B counter = blocks mouse Fam108B hydrolase in RBBP9 counter-screen. inhibition, % at 9.51 µM. recombinant Fam108B, FP-Rh probe fluorescence polarization. actives 0.33% (n = 300,000). AID 1947;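 active = inhibition above the screen mean inhibition plus 3 SD, computed separately per campaign, cut at about 18% in these data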;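 also: inhibitors lower polarization as less probe binds the enzyme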
PME-1 inh = blocks human protein phosphatase methylesterase 1 | inhibition, % at 5.9 µM | AID 2130 | actives 0.53% (n = 320,000) | recombinant PME-1, FP-Rh probe fluorescence polarization;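 active = inhibition above the campaign mean of all compounds plus 3 SD, cut at about 26% in these data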;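 also: competitive labeling of PME-1 active site by serine hydrolase directed probe; 0% = PME-1 with DMSO and 100% = wells lacking PME-1 enzyme; inhibitors block probe labeling so polarization falls and inhibition rises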
GSTO1 counter = GSTO1 inhibition, counter-screen for RBBP9 inhibitors. actives 1.1% (n = 300,000). AID 1974. recombinant GSTO1, activity-based probe fluorescence polarization. P78417. inhibition, % at 5.96 µM;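 active = inhibition above the campaign mean inhibition plus 3 SD, cut at about 35% in these data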;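 also: 0% = GSTO1-1 with DMSO and 100% = wells lacking GSTO1-1 enzyme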
Target sequence (P78417 whole entry, looked up): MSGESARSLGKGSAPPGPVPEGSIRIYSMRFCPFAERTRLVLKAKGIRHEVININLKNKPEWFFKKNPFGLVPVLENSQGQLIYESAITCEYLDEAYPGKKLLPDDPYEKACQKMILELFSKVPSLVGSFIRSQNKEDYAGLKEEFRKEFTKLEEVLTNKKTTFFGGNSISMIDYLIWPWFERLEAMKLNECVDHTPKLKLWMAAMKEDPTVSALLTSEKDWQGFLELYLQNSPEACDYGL
PAD4 inh = blocks human protein arginine deiminase 4. inhibition, % at 6.36 µM. Q9UM07. recombinant PAD4, RCA probe fluorescence polarization. actives 0.41% (n = 330,000);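 active = percent inhibition above a cutoff equal to the mean of all tested compounds plus 3 SD, cut at about 15% in these data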;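 also: 0% = PAD4 with RCA probe and DMSO and 100% = probe without PAD4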
LYPLA1 counter = LYPLA1 (human) inhibition in PME1 counter-screen. O75608. recombinant LYPLA1, FP-Rh probe fluorescence polarization. inhibition, % at 5.9 µM. actives 0.16% (n = 320,000). AID 2174;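 active = inhibition above the mean of all tested compounds plus 3 SD, set per campaign, cut at about 14% in these data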;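 also: inhibitors block serine hydrolase probe labeling of LYPLA1 so polarization falls; 0% = enzyme with DMSO and 100% = wells lacking LYPLA1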
LYPLA2 inh = blocks human lysophospholipase 2, a PME1 counter-screen | AID 2177 | recombinant LYPLA2, FP-Rh probe fluorescence polarization | actives 0.38% (n = 320,000) | inhibition, % at 5.9 µM | O95372;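 active = inhibition above the screen-wide mean plus 3 SD, limit set per campaign, cut at about 26% in these data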;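 also: 0% = LYPLA2 with DMSO and 100% = wells lacking LYPLA2 enzyme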
Target sequence (O95372 whole entry, looked up): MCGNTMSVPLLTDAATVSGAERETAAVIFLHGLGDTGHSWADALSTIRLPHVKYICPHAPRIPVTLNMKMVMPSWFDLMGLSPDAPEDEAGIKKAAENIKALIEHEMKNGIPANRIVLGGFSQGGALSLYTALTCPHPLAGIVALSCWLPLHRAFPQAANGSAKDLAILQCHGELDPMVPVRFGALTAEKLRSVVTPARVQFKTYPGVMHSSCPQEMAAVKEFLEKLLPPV
Fam108b inh conf = confirmation of mouse Fam108b serine hydrolase inhibitors; AID 1978; actives 44% (n = 930); recombinant Fam108b, FP-Rh probe fluorescence polarization; inhibition, % at 9.51 µM; shares compounds with Fam108B counter;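 active = inhibition above a limit from the primary screen, the mean over all compounds plus 3 SD, cut at about 19% in these data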;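 also: 0% = median of active Fam108b wells and 100% = catalytically dead S170A mutant; inhibitors free the probe so polarization falls as inhibition rises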
Fam108b ABPP HTS = mouse ABHD17B inhibition | shares compounds with Fam108B counter | recombinant Fam108b, gel-based ABPP, fluorophosphonate probe | inhibition, % at 20 µM | actives 44% (n = 260); in the data active = inhibition above about 40%
GSTO1 inh conf = confirmation of human GSTO1 inhibitors | shares compounds with GSTO1 counter | recombinant GSTO1, probe fluorescence polarization | inhibition, % at 5.96 µM | actives 54% (n = 2,400);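 active = inhibition above the primary screen's cutoff, its mean inhibition plus 3 SD, cut at about 35% in these data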;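 also: loss of polarization as inhibitors block binding of rhodamine sulfonate ester activity probe; 0% = GSTO1 with DMSO and 100% = wells lacking GSTO1 enzyme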
LYPLA2 confirm = counter-screen for PME1 inhibitors: confirmation of human LYPLA2 inhibitors. shares compounds with LYPLA2 inh. recombinant LYPLA2, FP-Rh probe fluorescence polarization. inhibition, % at 5.9 µM. actives 72% (n = 1,100). AID 2232;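 active = mean inhibition across replicates above the hit cutoff set in the primary screen, cut at about 26% in these data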;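 also: blocked labeling of the enzyme by serine hydrolase FP-Rh probe lowers polarization; 0% = enzyme with DMSO and 100% = wells lacking LYPLA2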
PAD4 FP conf = confirmation of human PAD4 inhibitors. shares compounds with PAD4 inh. recombinant PAD4, RCA probe fluorescence polarization. inhibition, % at 6.36 µM. actives 28% (n = 1,200). AID 488796;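 active = mean inhibition across replicates above the hit cutoff set by the earlier primary screen, cut at about 15% in these data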;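 also: inhibitors block active-site labeling by the probe so polarization falls; 0% = PAD4 with probe and DMSO and 100% = probe without PAD4 enzyme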
Numbers without * were called inactive; · = not tested or not shown; ! = not confirmed by another sample.

SMILES	Fam108B counter	PME-1 inh	GSTO1 counter	PAD4 inh	LYPLA1 counter	LYPLA2 inh	Fam108b inh conf	GSTO1 inh conf	others
Cc1ccc(C2N(c3ccccn3)C(=O)C3CCCN32)o1 (stereo not drawn)	-1	-1	-3	-11	-2	-6	·	·
O=C(N/N=C/c1c(O)n(Cc2ccccc2)c(=O)[nH]c1=O)c1ccccc1O	21*	1	15	-7	-5	1	42*	·	Fam108b ABPP HTS=0
Cc1ccccc1NC(=S)NC(NC(=O)CF)C(Cl)(Cl)Cl (stereo not drawn)	-3	9	2	0	0	1	·	·
Nc1c(C(=O)NCc2ccco2)c2nc3ccccc3nc2n1Cc1ccc(F)cc1	-1	0	71*	-5	0	2	·	2
O=C(NC1CCCCC1)Oc1cc2oc(=O)sc2cc1Cl	5	0	55*	2	4	0	·	13
COc1ccc(Cc2c(O)[nH]c(=O)[nH]c2=O)c(OC)c1	0	3	-4	-3	1	3	·	·
COc1ccc(CN2CCCC(C(=O)c3ccc(Cl)cc3)C2)c(O)c1 (stereo not drawn)	-1	5	9	-1	-1	6	·	·
Cc1cc(NC(=O)CCl)on1	0	4	73*	2	0	3	·	99*
NC(Cc1cc(O)c(O)cc1O)C(=O)O (stereo not drawn)	80*	38*	72*	-20	-24	3	101*	·	Fam108b ABPP HTS=50*
COc1ccc(C(=O)N2CCC3(CC2)OCCO3)cc1	2	4	7	1	-1	-3	·	·
Cn1c(=O)[nH]c2nncnc2c1=O	1	1	29	-15	0	0	·	·
COC(=O)c1nc(-c2ccc3c(n2)C(=O)C(N)=C(OC)C3=O)c(N)c(-c2ccc(OC)c(OC)c2O)c1C	49*	66*	79*	-9	2	-2	63*	88*	Fam108b ABPP HTS=0
CC(Cc1ccccc1)NC(=O)/C=C/c1ccc(Cl)cc1 (stereo not drawn)	-1	-2	-1	-1	-3	-4	·	·
O=C(O)c1cccc2c1NC(C(=O)O)C1CC(Sc3ccccc3[N+](=O)[O-])C(Cl)C21 (stereo not drawn)	75*	18	39*	4	12	29*	54*	-21	Fam108b ABPP HTS=0;LYPLA2 confirm=12
CCOc1cccc(CNCCc2c(C)[nH]c3ccc(OC(F)(F)F)cc23)c1O	1	24	9	-5	1	-5	·	·
COc1ccc(C2C(C(=O)N3CCC4(CC3)OCCO4)CC(=O)N2c2ccc(OC)cc2)cc1 (stereo not drawn)	2	5	-7	0	3	1	·	·
O=c1[nH]c2ccccc2n1CCCN1CCC(n2c(=O)[nH]c3cc(Cl)ccc32)CC1	19*	-1	3	6	0	4	-4	·
COC(=O)C(O)(c1c[nH]c2ccccc12)C(F)(F)F (stereo not drawn)	1	-4	-6	-3	3	1	·	·
O=C1C2CCCN2C(c2cccs2)N1c1ccccn1 (stereo not drawn)	-1	0	-1	-5	-1	5	·	·
CCC(=Nc1cccc(C(F)(F)F)c1)c1c(O)n(C)c(=O)n(C)c1=O	1	-6	13	1	-2	5	·	·
O=C(c1ccc2nc(-c3ccco3)c(-c3ccco3)nc2c1)N1CCC2(CC1)OCCO2	23*	-6	90*	38*	-5	2	9	16	PAD4 FP conf=-5
CCOCCN1CCN(c2nnc3n2-c2ccc(Cl)cc2C(c2ccccc2Cl)=NC3)CC1	-4	-6	7	-1	1	11	·	·
CCCCn1c(NC(=O)c2ccco2)c(C(=O)OCC)c2nc3ccccc3nc21	49*	19	87*	55*	7	13	49*	87*	Fam108b ABPP HTS=35;PAD4 FP conf=14
CC(C)CCOC(=O)c1c(N)n(CC2CCCO2)c2nc3ccccc3nc12 (stereo not drawn)	0	3	53*	1	-2	4	·	-2
O=C(Nc1ccc2ccccc2c1)c1nn(C23CC4CC(CC(C4)C2)C3)cc1Br	-7	-14	-2	-4	-8	-10	·	·
SMILES	Fam108B counter	PME-1 inh	GSTO1 counter	PAD4 inh	LYPLA1 counter	LYPLA2 inh	Fam108b inh conf	GSTO1 inh conf	others
COC(=O)C1=C(c2cccc(C#N)c2)C[C@@H]2CC[C@H]1N2C(=O)NC(C)C	·	-8	·	-3	-2	0	·	·
Nc1c(C(=O)NCCCc2ccccc2)c2nc3ccccc3nc2n1Cc1cccs1	34*	2	58*	-13	-2	0	21*	-1
Nc1c(C(=O)NCC2CCCO2)c2nc3ccccc3nc2n1Cc1ccco1 (stereo not drawn)	-1	-4	16	-10	-4	-8	·	·
CC(=O)c1ccc2c(c1)C1C(Cl)C(Sc3ccccc3[N+](=O)[O-])CC1C(C(=O)O)N2 (stereo not drawn)	56*	31*	5	-3	1	13	5	·
CC(C)C[C@H]1C(=O)N2CCCC2[C@]2(O)O[C@](NC(=O)[C@@H]3C=C4c5cccc6[nH]cc(c56)CC4N(C)C3)(C(C)C)C(=O)N12 (stereo partly drawn)	19*	12	48*	18*	0	4	17	·
Cc1ccccc1-n1c(C)nc2sccc2c1=O	2	5	5	-1	3	12	·	·
O=C(N/N=C/c1c(O)n(Cc2ccc(F)cc2)c(=O)[nH]c1=O)c1ccccc1O	14	19	1	0	-4	5	·	·
COCC(C)OC(=O)c1c(N)n(Cc2ccco2)c2nc3ccccc3nc12 (stereo not drawn)	-1	-1	59*	-11	-3	1	·	18
CCCCn1c(N)c(C(=O)NCc2cccs2)c2nc3ccccc3nc21	-1	8	61*	2	-3	1	·	82*
CN(C)[C@@H]1C(=O)C(C(N)=O)=C(O)[C@@]2(O)C(=O)C3=C(O)c4c(O)cccc4[C@@](C)(O)[C@H]3[C@H](O)[C@@H]12	59*	-6	61*	-4	-3	4	67*!	69*	Fam108b ABPP HTS=0
O=C(CCl)Nc1nccs1	12	0	92*	-1	0	-1	·	99*
Nc1c(C(=O)OC2CCCCC2)c2nc3ccccc3nc2n1CC1CCCO1 (stereo not drawn)	3	5	42*	-13	-4	4	·	-2
